Growth inhibition data for 19 molecules are collected here from PubChem BioAssay (NCI).

Assay [1] in a line: NCI Yeast Anticancer Drug Screen. Data for the rad50 strain (AID 155).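 Further: 0% = growth of vehicle-only cultures of the same strain.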 As to conditions: S. cerevisiae rad50 strain growth inhibition; at 50.0 µM; stronger effect = higher value. The essentials: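 Compounds were tested on a yeast strain with an engineered DNA damage repair alteration; the reported value is growth inhibition normalised to vehicle treatment.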
A short description of assay [2]: NCI Yeast Anticancer Drug Screen. Data for the mec2-1 strain (AID 157). As to conditions: S. cerevisiae mec2-1 strain, at 50.0 µM, stronger effect = higher value. The essentials: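 Each compound was tested on mec2-1 yeast, a strain altered in DNA damage repair or cell cycle control. Growth inhibition is reported relative to vehicle.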
The nature of assay [3]: NCI Yeast Anticancer Drug Screen. Data for the sgs1 mgt1 strain (AID 161).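 Further: 0% = growth of cultures given vehicle only.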 As to conditions: S. cerevisiae sgs1 mgt1 strain, at 50.0 µM, stronger effect = higher value. The essentials: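 Genetically altered yeast, compound exposure, growth inhibition relative to vehicle.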
The nature of assay [4]: NCI Yeast Anticancer Drug Screen. Data for the cln2 rad14 strain (AID 165).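 Further: 0% = growth equal to vehicle treated cultures.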 As to conditions: S. cerevisiae cln2 rad14 strain, at 50.0 µM, stronger effect = higher value. Summed up: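 Test compounds were added to cln2 rad14 yeast cultures; inhibition of growth was then determined by comparison with vehicle treatment.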
Assay [5] in a line: NCI Yeast Anticancer Drug Screen. Data for the bub3 strain (AID 167). As to conditions: S. cerevisiae bub3 mutant strain, at 50.0 µM, stronger effect = higher value. Summed up:
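Growth of a checkpoint-deficient yeast mutant is measured after compound exposure. Values represent inhibition relative to vehicle.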

The nature of assay [6]: NCI Yeast Anticancer Drug Screen. Data for the mlh1 rad18 strain (AID 175). As to conditions: S. cerevisiae mlh1 rad18 strain growth inhibition; at 50.0 µM; stronger effect = higher value. Summed up: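 Inhibition values reflect reduced growth of mutant yeast versus vehicle-treated controls following compound exposure; the mutations affect DNA damage repair.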

Each structure is given as a SMILES string. About 79,000 compounds went through this panel and 15% of them were active in at least one assay; those are over-represented in the sample as a whole. Values without a mark were called inactive. The source made the active and inactive calls. No stated cut-off is given here; in the data, active means growth inhibition above about 70%; inactive means the rest.

Regarding `O=[N+]([O-])c1cc(S(=O)(=O)O)cc([N+](=O)[O-])c1Cl`, the growth inhibition in assay [1] is 8.35%; in assay [2], 7%; in assay [3] it was 2.85%; in assay [4], 50.5%; in assay [5] it was -17%; in assay [6] it was 24.8%.
Take `Nc1ccc([As](=O)(O)O)cc1C(=O)O`: the growth inhibition in assay [1] is -16.3%; in assay [2], -18.8%; in assay [3] it was -6.7%; in assay [4], -11%; in assay [5] it was 7.2%; in assay [6], -2.3%.
In the case of `Nc1cc(S(=O)(=O)O)cc2cc(S(=O)(=O)O)c(N=Nc3ccc([As]=O)cc3)c(O)c12` (centres undefined), the growth inhibition in assay [1] is -11.1%; in assay [2], 15.3%; in assay [3], -9.3%; in assay [4], -4.55%; in assay [5] it was 6.05%; in assay [6] it was -5.3%.
Regarding `NC(=O)C(N)C(F)c1ccccc1` (centres undefined), the growth inhibition was -11.4% in assay [1]; 2.85% in assay [2]; -16.4% in assay [3]; -13.6% in assay [4]; -11.7% in assay [5]; 16.8% in assay [6].
For the molecule `COc1ccccc1[As](=O)(O)c1ccccc1`, the growth inhibition in assay [1] was -6.45%; in assay [2], -0.85%; in assay [3], -1.45%; in assay [4] it was -47.6%; in assay [5], -11%; in assay [6], 5.25%.
For the molecule `CCCCCCCCCCCCCCCC[As](CCCCCCCCCCCCCCCC)SCC1OC(OC(C)=O)C(OC(C)=O)C(OC(C)=O)C1OC(C)=O` (centres undefined), the growth inhibition in assay [1] was -3.8%; in assay [2], 3.45%; in assay [3], 6%; in assay [4], 1%; in assay [5] it was -20.1%; in assay [6] it was -20.6%.
On to `NC(=O)C[N+](=O)[O-]`, for which the growth inhibition in assay [1] was -16.9%; in assay [2], 17%; in assay [3], -11.4%; in assay [4], 11%; in assay [5] it was -2.35%; in assay [6], -2.2%.
`O=C(NC1CCCCC1)C(Cl)(Cl)Cl`: the growth inhibition was -3.1% in assay [1]; -18.3% in assay [2]; -1.85% in assay [3]; -52% in assay [4]; -4.75% in assay [5]; -5.2% in assay [6].
For `CC[C@H]1CN2CCc3cc(OC)c(OC)cc3[C@@H]2C[C@@H]1C[C@H]1NCCc2c1[nH]c1ccc(O)cc21`, the growth inhibition is -16.8% in assay [1]; 17.3% in assay [2]; -19.9% in assay [3]; -8.65% in assay [4]; -26.9% in assay [5]; 7.7% in assay [6].
For the molecule `ClC1CC2CC1C1CNCC21` (centres undefined), the growth inhibition is -15.2% in assay [1]; -14.6% in assay [2]; -4.05% in assay [3]; -15.8% in assay [4]; -1.05% in assay [5]; -21% in assay [6].
As for `CN1CCC(O)(c2ccc(Br)cc2)C(C(=O)c2ccc(Br)cc2)C1` (centres undefined), the growth inhibition is 96.1% (active) in assay [1]; 12.3% in assay [2]; 99% (active) in assay [3]; -2.65% in assay [4]; 0.35% in assay [5]; 34.8% in assay [6].
In the case of `CNC(=O)Oc1cccc(N)c1`, the growth inhibition in assay [1] is 5.35%; in assay [2] it was -1.1%; in assay [3], 5.85%; in assay [4], 7.3%; in assay [5], -22.1%; in assay [6], -0.05%.
Consider `O=C1CC=C2C3CC4N(CCC45c4ccccc4N1C25)C/C3=C\CO` (centres undefined), for which the growth inhibition in assay [1] is 22.8%; in assay [2] it was -11.7%; in assay [3], -5.3%; in assay [4] it was 0%; in assay [5] it was 37%; in assay [6] it was -38%.
In the case of `CCCn1cc2c3c(cccc31)[C@H]1C[C@@H](C)CN(C)[C@@H]1C2`, the growth inhibition in assay [1] is 49.4%; in assay [2], 45.4%; in assay [3], 41%; in assay [4] it was 45.1%; in assay [5] it was 44%; in assay [6] it was 36.5%.
As to `O=C1CN=C(c2ccccc2)c2ccncc2N1`, the growth inhibition in assay [1] was 4.15%; in assay [2], 4.5%; in assay [3], 12.6%; in assay [4] it was 19.1%; in assay [5], 5.35%; in assay [6], 28.6%.
Regarding `COc1ccc2c(c1O)C1=CC(=O)CC[C@]13CCN(C)[C@H]3C2`, the growth inhibition in assay [1] was -14.1%; in assay [2] it was -38.3%; in assay [3], -14.2%; in assay [4], 6.15%; in assay [5], -15.2%; in assay [6], -10.2%.
`CCOC(=O)/C(=C\c1ccc(N(C)C)cc1)[Se]c1ccccc1`: the growth inhibition in assay [1] is 12.7%; in assay [2], -2.8%; in assay [3], -0.3%; in assay [4] it was 5%; in assay [5], 18.6%; in assay [6], 56.4%.
Consider `Nc1ccc2c(c1)[O][Sn]([c]1ccccc1)([c]1ccccc1)[O]C2=O`, for which the growth inhibition is 85.5% (active) in assay [1]; 89.5% (active) in assay [2]; 89.1% (active) in assay [3]; 89.2% (active) in assay [4]; 88.1% (active) in assay [5]; 89.3% (active) in assay [6].
For `CN(N)/N=N/c1nc[nH]c1[N+](=O)[O-]`, the growth inhibition in assay [1] was -11.9%; in assay [2] it was -24.6%; in assay [3], -2.6%; in assay [4] it was 4.85%; in assay [5], -12.1%; in assay [6], -3.4%.
